Measurements taken from PubChem BioAssay (NCI).
The panel holds about 79,000 compounds, 15% with a hit somewhere; the sample as a whole holds those more often. The source made the active and inactive calls. Cut-off read from the data, not from the text of the source: active = growth inhibition above about 70%; inactive = the rest.

Experiment: NCI Yeast Anticancer Drug Screen. Data for the sgs1 mgt1 strain (AID 161);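 note: 0% = growth of cultures given vehicle only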
Conditions: S. cerevisiae sgs1 mgt1 strain, at 50.0 µM, hits give high values
Summary of the method: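 Test agents were incubated with a DNA-repair-mutant yeast strain. Growth was then read and compared against vehicle-treated controls.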

SMILES	growth inhibition
COc1cc(NCCCCCNC(C)C)c2ncccc2c1OC	-1.95% (inactive)
CCOC(=O)Cn1c(=O)n(C)c(=O)c2c1ncn2Cc1ccccc1	-14.3% (inactive)
CSC(SC)=C1Sc2cccc(Cl)c2S1	29.2% (inactive)
CCOC(=O)C1(C)Sc2ccccc2N=C1c1ccccc1 (stereo not given)	45.5% (inactive)
CCOc1ccc(/C=C2\N=C(c3cccc(Cl)c3)OC2=O)cc1	22.1% (inactive)
CC(O)C(N=Cc1nc(-c2ccccc2)oc1O)C(=O)O (stereo not given)	0% (inactive)
c1cc(OCC2CO2)ccc1OCC1CO1 (stereo not given)	33.1% (inactive)
CN(C)CC1(Cc2ccccc2)CCC(Cc2ccccc2)C1=O (stereo not given)	85.3% (active)
COc1cc(NCCCCCCNCC(C)C)c2nccc(C)c2c1	62.8% (inactive)
CCOC(=O)C1=NN(c2ccccc2)C(=O)/C1=C\N1CC(=O)NC1=S	-31.5% (inactive)
CC1NC(=O)C2Cc3ccc(O)c(c3)Oc3cccc(c3)C(O)C(C(=O)N2C)N(C)C(=O)C(C)NC(=O)C(Cc2ccc(O)c(O)c2)N(C)C(=O)C(C)NC1=O (stereo not given)	6.6% (inactive)
O=C(Nc1ccc(Cl)cc1)c1ccc(C(=O)Nc2ccc(Cl)cc2)cc1	-20.1% (inactive)
O=C(CCc1cc(-c2ccc(F)cc2)n[nH]1)N(Cc1ccccc1)Cc1ccccc1	-27.8% (inactive)
c1ccc(C(=C2CCCCCCCCCCCCC2)c2ccccc2)cc1	-2.9% (inactive)
C/C(O)=C(\C=NC(=S)c1ccncc1)C(=O)Nc1ccccc1C	-4.8% (inactive)
c1ccc(Cc2nnc(Cc3ccccc3)nn2)cc1	2.7% (inactive)
C=C(COC(C)=O)CC(/C=C(\C)CCC=C(C)C)OC(C)=O (stereo not given)	8.9% (inactive)
Nc1nc2c(ncn2C2OCC(O)C(O)C2O)c(=O)[nH]1 (stereo not given)	-13.8% (inactive)
COc1cccc(NC(=O)CC(=O)Nc2cccc(OC)c2)c1	-8.4% (inactive)
c1ccc(N=C2N=c3ccccc3=C2c2c(Nc3ccccc3)[nH]c3ccccc23)cc1	-4.35% (inactive)

SMILES	growth inhibition
Cc1ncc2c(=O)c3c(oc2n1)c1ccccc1n3Cc1ccccc1	15.2% (inactive)
O=C1NC2CCC(NC(=O)N1c1ccccc1)C1=C2C1	-5.7% (inactive)
CC(NCc1cc(O)c(CNC(C)c2ccccc2)cc1O)c1ccccc1 (stereo not given)	17.1% (inactive)
Cc1cc(Cl)ccc1OCCCC(=O)NC(Cc1c[nH]c2ccccc12)C(=O)O (stereo not given)	17.7% (inactive)
OCCOCCNc1ncnc2cc(Cl)ccc12	5.25% (inactive)
COc1cc(C(=O)C(C)Br)cc(OC)c1OC (stereo not given)	64.9% (inactive)
C[C@H](CCC(=O)O)[C@H]1CC[C@H]2[C@@H]3[C@@H](O)C[C@@H]4C[C@H](O)CC[C@]4(C)[C@H]3C[C@H](O)[C@]12C	11.1% (inactive)
CC(=O)Nc1cc(F)c(N)c(F)c1	-13.3% (inactive)
CS(=O)(=O)C(CCC(=O)c1cccs1)C(=O)c1ccccc1 (stereo not given)	-6.65% (inactive)
O=C1C2C3C=CC(C2C(=O)N1CCl)C1C2C(=O)N(CCl)C(=O)C2C31 (stereo not given)	7.85% (inactive)
COc1cc(C2C3=C(COC3=O)Oc3cc4c(cc32)OCO4)cc(OC)c1OC(C)=O (stereo not given)	1.55% (inactive)
CC(C)CCCC(C)C1CCC2(C)C3CCC(C(C)O)C(C)(CCCO)C3CCC12C (stereo not given)	61.4% (inactive)
O=C(Nc1ccc(NC(=O)Nc2cc(C(F)(F)F)ccc2Oc2ccc(Cl)c(Cl)c2)cc1)Nc1cc(C(F)(F)F)ccc1Oc1ccc(Cl)c(Cl)c1	-13.4% (inactive)
Cn1ncc2c(=O)[nH]c(-c3ccccc3)nc21	-5.9% (inactive)
Cn1c(=O)c2c(ncn2CC(=O)O)n(C)c1=O	-8.5% (inactive)
CC(C)=NNC(=O)c1ccccc1O	3.5% (inactive)
Cc1ccc2ccc(=O)oc2c1	2.85% (inactive)
CCCCCCCCCCCCCCCCCC(N)=O	3.35% (inactive)
Cn1c2c(cc(-c3ccccc3)c1=O)COc1ccccc1-2	26.2% (inactive)
C=C(C)C(=O)OC1C/C(CO)=C\C(O)C/C(C)=C/C2OC(=O)C(=C)C21 (stereo not given)	33.7% (inactive)

Experiment: NCI Yeast Anticancer Drug Screen. Data for the cln2 rad14 strain (AID 165);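 note: 0% = growth equal to vehicle treated cultures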
Conditions: S. cerevisiae cln2 rad14 strain, at 50.0 µM, hits give high values
Summary of the method: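 Growth of compound-exposed yeast (cln2 rad14 genotype) measured and expressed as inhibition relative to vehicle.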

SMILES	growth inhibition
COc1cc(NCCCCCNC(C)C)c2ncccc2c1OC	-11.3% (inactive)
CCOC(=O)Cn1c(=O)n(C)c(=O)c2c1ncn2Cc1ccccc1	-4.25% (inactive)
CSC(SC)=C1Sc2cccc(Cl)c2S1	-14.7% (inactive)
CCOC(=O)C1(C)Sc2ccccc2N=C1c1ccccc1 (stereo not given)	7.35% (inactive)
CCOc1ccc(/C=C2\N=C(c3cccc(Cl)c3)OC2=O)cc1	19.6% (inactive)
CC(O)C(N=Cc1nc(-c2ccccc2)oc1O)C(=O)O (stereo not given)	1.2% (inactive)
c1cc(OCC2CO2)ccc1OCC1CO1 (stereo not given)	-24.9% (inactive)
CN(C)CC1(Cc2ccccc2)CCC(Cc2ccccc2)C1=O (stereo not given)	54% (inactive)
COc1cc(NCCCCCCNCC(C)C)c2nccc(C)c2c1	18.1% (inactive)
CCOC(=O)C1=NN(c2ccccc2)C(=O)/C1=C\N1CC(=O)NC1=S	-10.2% (inactive)
CC1NC(=O)C2Cc3ccc(O)c(c3)Oc3cccc(c3)C(O)C(C(=O)N2C)N(C)C(=O)C(C)NC(=O)C(Cc2ccc(O)c(O)c2)N(C)C(=O)C(C)NC1=O (stereo not given)	6.15% (inactive)
O=C(Nc1ccc(Cl)cc1)c1ccc(C(=O)Nc2ccc(Cl)cc2)cc1	5.35% (inactive)
O=C(CCc1cc(-c2ccc(F)cc2)n[nH]1)N(Cc1ccccc1)Cc1ccccc1	2.25% (inactive)
c1ccc(C(=C2CCCCCCCCCCCCC2)c2ccccc2)cc1	-2% (inactive)
C/C(O)=C(\C=NC(=S)c1ccncc1)C(=O)Nc1ccccc1C	13.3% (inactive)
c1ccc(Cc2nnc(Cc3ccccc3)nn2)cc1	7.25% (inactive)
C=C(COC(C)=O)CC(/C=C(\C)CCC=C(C)C)OC(C)=O (stereo not given)	-11.5% (inactive)
Nc1nc2c(ncn2C2OCC(O)C(O)C2O)c(=O)[nH]1 (stereo not given)	-6.15% (inactive)
COc1cccc(NC(=O)CC(=O)Nc2cccc(OC)c2)c1	-32.1% (inactive)
c1ccc(N=C2N=c3ccccc3=C2c2c(Nc3ccccc3)[nH]c3ccccc23)cc1	-27.1% (inactive)

SMILES	growth inhibition
Cc1ncc2c(=O)c3c(oc2n1)c1ccccc1n3Cc1ccccc1	3.1% (inactive)
O=C1NC2CCC(NC(=O)N1c1ccccc1)C1=C2C1	-0.8% (inactive)
CC(NCc1cc(O)c(CNC(C)c2ccccc2)cc1O)c1ccccc1 (stereo not given)	25.2% (inactive)
Cc1cc(Cl)ccc1OCCCC(=O)NC(Cc1c[nH]c2ccccc12)C(=O)O (stereo not given)	22.4% (inactive)
OCCOCCNc1ncnc2cc(Cl)ccc12	-14.2% (inactive)
COc1cc(C(=O)C(C)Br)cc(OC)c1OC (stereo not given)	-23% (inactive)
C[C@H](CCC(=O)O)[C@H]1CC[C@H]2[C@@H]3[C@@H](O)C[C@@H]4C[C@H](O)CC[C@]4(C)[C@H]3C[C@H](O)[C@]12C	-20.6% (inactive)
CC(=O)Nc1cc(F)c(N)c(F)c1	-5.25% (inactive)
CS(=O)(=O)C(CCC(=O)c1cccs1)C(=O)c1ccccc1 (stereo not given)	1.85% (inactive)
O=C1C2C3C=CC(C2C(=O)N1CCl)C1C2C(=O)N(CCl)C(=O)C2C31 (stereo not given)	-5.85% (inactive)
COc1cc(C2C3=C(COC3=O)Oc3cc4c(cc32)OCO4)cc(OC)c1OC(C)=O (stereo not given)	16.1% (inactive)
CC(C)CCCC(C)C1CCC2(C)C3CCC(C(C)O)C(C)(CCCO)C3CCC12C (stereo not given)	38.1% (inactive)
O=C(Nc1ccc(NC(=O)Nc2cc(C(F)(F)F)ccc2Oc2ccc(Cl)c(Cl)c2)cc1)Nc1cc(C(F)(F)F)ccc1Oc1ccc(Cl)c(Cl)c1	-23.2% (inactive)
Cn1ncc2c(=O)[nH]c(-c3ccccc3)nc21	3.55% (inactive)
Cn1c(=O)c2c(ncn2CC(=O)O)n(C)c1=O	6.7% (inactive)
CC(C)=NNC(=O)c1ccccc1O	2.3% (inactive)
Cc1ccc2ccc(=O)oc2c1	7.45% (inactive)
CCCCCCCCCCCCCCCCCC(N)=O	-15.7% (inactive)
Cn1c2c(cc(-c3ccccc3)c1=O)COc1ccccc1-2	2.45% (inactive)
C=C(C)C(=O)OC1C/C(CO)=C\C(O)C/C(C)=C/C2OC(=O)C(=C)C21 (stereo not given)	48% (inactive)
